Source: PubChem BioAssay AID1159580 (chemical genetic matrix, 2015)
Screen size: about 5,500 compounds; about 2,000 (36%) were called active. Another 18% or so got no clear call; they are omitted. No stated cut-off is given here; in the data, active means normalized growth mostly below about 0.91 (no sharp cut-off); inconclusive means no clear call, values can overlap the other calls; inactive means mostly above about 0.92. The list shows a part of the results.

Assay: chemical genetic growth profiling, strain panel (AID 1159580);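 further: tested at 20 µM; growth read once vehicle control cultures reached saturation at 30 °C; 1 = growth at the plate median or of vehicle wells; lower values mean less growth of the strain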
Details: S. cerevisiae deletion strains, growth OD
[1] = locus YAL021C, strain ccr4, hits give low values
[2] = locus YAL026C, strain drs2, hits give low values
[3] = locus YAL030W, strain snc1, hits give low values
[4] = locus YBL061C, strain skt5, hits give low values
[5] = locus YBR009C, strain hhf1, hits give low values
[6] = locus YBR023C, strain chs3, hits give low values
[7] = locus YBR171W, strain sec66, hits give low values
[8] = locus YBR231C, strain swc5, hits give low values
[9] = locus YBR279W, strain paf1, hits give low values
[10] = locus YCL011C, strain gbp2, hits give low values
[11] = locus YCL016C, strain dcc1, hits give low values
[12] = locus YCL061C, strain MRC1, hits give low values
[13] = locus YCL069W, strain vba3, hits give low values
[14] = locus YCR088W, strain abp1, hits give low values
[15] = locus YDL005C, strain med2, hits give low values
[16] = locus YDL040C, strain nat1, hits give low values
[17] = locus YDR001C, strain nth1, hits give low values
[18] = locus YDR069C, strain doa4, hits give low values
[19] = locus YDR137W, strain rgp1, hits give low values
[20] = locus YDR159W, strain sac3, hits give low values
[21] = locus YDR297W, strain sur2, hits give low values
[22] = locus YDR334W, strain swr1, hits give low values
[23] = locus YDR335W, strain msn5, hits give low values
[24] = locus YDR392W, strain spt3, hits give low values
[25] = locus YEL003W, strain gim4, hits give low values
[26] = locus YEL037C, strain rad23, hits give low values
[27] = locus YEL061C, strain CIN8 (second series), hits give low values
[28] = locus YER015W, strain faa2, hits give low values
[29] = locus YER016W, strain bim1, hits give low values
[30] = locus YER111C, strain swi4, hits give low values
[31] = locus YER155C, strain BEM2 (second series), hits give low values
[32] = locus YFR010W, strain ubp6, hits give low values
[33] = locus YGL167C, strain pmr1, hits give low values
[34] = locus YGL173C, strain kem1, hits give low values
[35] = locus YGL227W, strain vid30, hits give low values
[36] = locus YGL240W, strain doc1, hits give low values
[37] = locus YGL253W, strain hxk2, hits give low values
[38] = locus YHR013C, strain ard1, hits give low values
[39] = locus YHR027C, strain rpn1, hits give low values
[40] = locus YHR142W, strain chs7, hits give low values
[41] = locus YJL092W, strain hpr5, hits give low values
[42] = locus YJL095W, strain BCK1 (second series), hits give low values
[43] = locus YJL115W, strain asf1, hits give low values
[44] = locus YJL129C, strain trk1, hits give low values
[45] = locus YJL154C, strain vps35, hits give low values
[46] = locus YJL164C, strain tpk1, hits give low values
[47] = locus YJL166W, strain qcr8, hits give low values
[48] = locus YJL187C, strain SWE1, hits give low values
[49] = locus YKL160W, strain elf1, hits give low values
[50] = locus YKR026C, strain gcn3, hits give low values
[51] = locus YKR091W, strain srl3, hits give low values
[52] = locus YLL001W, strain dnm1, hits give low values
[53] = locus YLL026W, hits give low values
[54] = locus YLL041C, strain sdh2, hits give low values
[55] = locus YLR027C, strain aat2, hits give low values
[56] = locus YLR221C, strain rsa3, hits give low values
[57] = locus YLR258W, strain gsy2, hits give low values
[58] = locus YLR262C, strain YPT6 (second series), hits give low values
[59] = locus YLR320W, strain mms22, hits give low values
[60] = locus YLR342W, strain FKS1, hits give low values
[61] = locus YLR357W, strain rsc2, hits give low values
[62] = locus YLR370C, strain arc18, hits give low values
[63] = locus YLR384C, strain iki3, hits give low values
[64] = locus YML120C, strain ndi1, hits give low values
[65] = locus YMR058W, strain fet3, hits give low values
[66] = locus YMR125W, strain sto1, hits give low values
[67] = locus YMR129W, hits give low values
[68] = locus YMR205C, strain PFK2, hits give low values
[69] = locus YMR231W, strain pep5, hits give low values
[70] = locus YNL071W, strain lat1, hits give low values
[71] = locus YNL209W, strain ssb2, hits give low values
[72] = locus YNL248C, strain rpa49, hits give low values
[73] = locus YNL322C, strain KRE1 (second series), hits give low values
[74] = locus YNR049C, strain mso1, hits give low values
[75] = locus YOR001W, strain rrp6, hits give low values
[76] = locus YOR070C, strain gyp1, hits give low values
[77] = locus YOR080W, strain dia2, hits give low values
[78] = locus YOR083W, strain WHI5, hits give low values
[79] = locus YOR106W, strain vam3, hits give low values
[80] = locus YOR265W, strain rbl2, hits give low values
[81] = locus YOR270C, strain vph1, hits give low values
[82] = locus YOR290C, strain snf2, hits give low values
[83] = locus YPL051W, strain arl3, hits give low values
[84] = locus YPL078C, strain atp4, hits give low values
[85] = locus YPL106C, strain sse1, hits give low values
[86] = locus YPL240C, strain hsp82, hits give low values

Measured: normalized growth

CCCCCCCCCCCCCc1ccco1
inactive: [1] 1.01 | [2] 0.976 | [3] 0.991 | [4] 0.979 | [6] 0.969 | [7] 0.991 | [8] 0.938 | [9] 0.947 | [10] 0.954 | [11] 0.973 | [12] 0.96 | [13] 0.989 | [14] 0.993 | [15] 0.988 | [16] 0.983 | [17] 0.989 | [18] 0.964 | [19] 0.886 | [20] 0.933 | locus YDR195W, strain ref2 0.973 | [21] 0.989 | [22] 0.987 | [23] 0.987 | [25] 0.953 | [26] 0.983 | [27] 0.976 | [28] 0.989 | [29] 0.978 | [30] 0.966 | [32] 0.96 | [33] 0.979 | [34] 0.968 | [35] 0.971 | [36] 0.936 | [37] 0.98 | [39] 0.992 | locus YHR030C, strain SLT2, hits give low values 0.951 | locus YHR079C, strain IRE1, hits give low values 0.937 | [40] 0.922 | [41] 0.988 | [42] 0.939 | locus YJL095W, strain BCK1, hits give low values 0.977 | [43] 0.99 | [44] 0.925 | [45] 0.991 | [48] 0.978 | locus YJR066W, strain TOR1, hits give low values 0.944 | [49] 0.931 | [50] 0.966 | [51] 0.989 | [52] 0.976 | [53] 0.949 | [54] 0.99 | [55] 0.939 | locus YLR113W, strain HOG1, hits give low values 0.939 | [57] 0.94 | [60] 0.986 | [61] 0.99 | [62] 0.989 | [63] 0.983 | [64] 0.959 | [65] 0.925 | [66] 0.934 | [67] 0.985 | [69] 0.985 | locus YNL183C, strain NPR1, hits give low values 0.908 | [71] 0.993 | [72] 0.999 | [73] 0.995 | [74] 0.989 | [75] 0.974 | [76] 0.944 | [77] 1 | [78] 0.96 | [79] 0.927 | locus YOR231W, strain MKK1, hits give low values 0.899 | [80] 0.981 | [81] 0.929 | [82] 0.913 | [83] 0.964 | [84] 0.947 | [85] 1.01 | [86] 0.991 | locus YPL256C, strain CLN2, hits give low values 0.91
active: [5] 0.825 | [24] 0.266 | [31] 0.635 | [38] 0.699 | [46] 0.915 | [47] 0.835 | [56] 0.889 | [58] 0.816 | [59] 0.81 | [68] 0.841 | [70] 0.621

C#CCCCCCCCCCCCc1ccco1
active: [24] 0.603 | [31] 0.849 | [70] 0.877
inactive: [1] 1.02 | [2] 0.98 | [3] 0.997 | [4] 0.999 | [5] 0.954 | [6] 0.994 | [7] 0.997 | [8] 0.995 | [9] 1 | [10] 0.983 | [11] 0.999 | [12] 1 | [13] 0.995 | [14] 0.992 | [15] 0.991 | [16] 0.987 | [17] 0.99 | [18] 0.983 | [19] 0.993 | [20] 0.958 | locus YDR195W, strain ref2 0.99 | [21] 1 | [22] 0.999 | [23] 0.989 | [25] 1.01 | [26] 1.01 | [27] 1 | [28] 0.992 | [29] 0.988 | [30] 0.972 | [32] 0.996 | [33] 0.999 | [34] 0.989 | [35] 0.991 | [36] 0.995 | [37] 0.989 | [38] 0.869 | [39] 1 | [40] 0.971 | [41] 0.989 | [42] 0.997 | [43] 0.987 | [44] 0.968 | [45] 1.01 | [46] 0.973 | [47] 0.947 | [48] 1 | [49] 0.985 | [50] 0.964 | [51] 0.993 | [52] 0.981 | [53] 0.982 | [54] 1 | [55] 0.985 | [56] 0.975 | [57] 0.99 | [58] 0.917 | [59] 0.932 | [60] 0.989 | [61] 0.975 | [62] 0.998 | [63] 0.987 | [64] 1 | [65] 0.987 | [66] 0.958 | [67] 0.998 | [68] 0.938 | [69] 0.993 | [71] 0.998 | [72] 0.982 | [73] 0.983 | [74] 0.996 | [75] 1 | [76] 1.01 | [77] 0.993 | [78] 0.985 | [79] 0.949 | [80] 1 | [81] 0.962 | [82] 0.975 | [83] 0.988 | [84] 0.991 | [85] 1.04 | [86] 1
